Screening results (PubChem BioAssay)
An excerpt weighted towards active compounds, which were near 6.2% of everything screened.
RORgamma inh: blocks mouse ROR gamma transcriptional activity; P51450; Drosophila S2 Gal4-RORgamma UAS-luciferase reporter, 20 h; Potency, µM (top dose mostly 53.6 µM), actives largely listed as inhibitors; actives 5.4% (n = 310,000); further: nearly all actives have a fitted effect of over 60% in size
Target sequence (P51450 whole entry, looked up, the tested form may be a part): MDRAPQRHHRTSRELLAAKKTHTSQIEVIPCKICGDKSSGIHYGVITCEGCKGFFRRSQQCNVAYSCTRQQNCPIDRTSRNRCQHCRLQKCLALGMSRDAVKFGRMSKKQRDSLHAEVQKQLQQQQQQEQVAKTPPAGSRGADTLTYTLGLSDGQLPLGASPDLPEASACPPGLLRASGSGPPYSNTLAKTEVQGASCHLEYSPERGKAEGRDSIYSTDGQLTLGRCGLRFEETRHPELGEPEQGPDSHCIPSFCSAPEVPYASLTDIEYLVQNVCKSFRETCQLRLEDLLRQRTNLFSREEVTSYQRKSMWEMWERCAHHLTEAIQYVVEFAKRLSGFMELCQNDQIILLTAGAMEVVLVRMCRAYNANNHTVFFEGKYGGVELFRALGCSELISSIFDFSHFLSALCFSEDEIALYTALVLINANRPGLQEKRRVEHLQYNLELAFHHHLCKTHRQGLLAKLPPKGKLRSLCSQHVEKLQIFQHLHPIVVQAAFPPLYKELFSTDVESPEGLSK
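Stable Schneider cell line, Gal4 DNA-binding domain fused to ROR gamma, UAS-luciferase. Cmpd 1 hr RT → CuSO4 700 uM final → 20 hr RT → luciferase reagent 10 min → luminescence.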
KinaseGlo FLuc: Kinase-Glo luciferase inhibition (counter-screen). AID 1379. Kinase-Glo luciferase, ATP luminescence, 8 min. Q27757. Potency, µM (highest dose often 38.3 µM), actives largely listed as inhibitors. actives 0.28% (n = 200,000); further: nearly all actives have a fitted effect of over 60% in size
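Inhibition of Kinase-Glo luciferase light generation was assessed at 10 uM ATP in pH 7.2 imidazole buffer, with luminescence measured after eight minutes at ambient temperature.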
VP16 counter: inhibits Gal4-VP16 luciferase reporter, ROR gamma counter-screen. Drosophila S2 Gal4-VP16 UAS-luciferase, luminescence, 20 h. AID 2546. actives 3.5% (n = 310,000). Potency, µM (doses to about 53.6 µM), most hits filed as inhibitors;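 further: Gal4-VP16 expression switched on by copper sulfate through the metallothionein promoter; nearly all actives have a fitted effect of over 50% in size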
Of the large screens only hits and unclear results are named; the others gave an inactive call. The call rests on the fitted dose curve; in most records, active means well fitted curve in the direction sought with a large enough effect; inconclusive means small, poorly fitted or top-dose-only effect, or another doubt; inactive means no such curve, though single readings can be large; an effect the other way counts as inactive or inconclusive.

O=C(COc1ccccc1F)Nc1cc(S(=O)(=O)N2CCOCC2)ccc1N1CCOCC1	none
COc1ccccc1C(=O)C1CCCN(Cc2ccc3c(c2)OCCO3)C1 (stereo not given)	none (no result: KinaseGlo FLuc)
Cc1cccc(-c2noc(CCCC(=O)NC3CCCC3)n2)c1	VP16 counter inconclusive (no result: KinaseGlo FLuc)
COC(CNC(=O)c1ccc(N2CCc3ccccc32)c([N+](=O)[O-])c1)OC	RORgamma inh inconclusive, VP16 counter 18µM
COC(c1ccccc1Br)C(C)/C=C/CCO (stereo not given)	none (no result: KinaseGlo FLuc)
O=C(N/N=C/c1ccc[nH]1)c1ccccc1OCc1ccccc1Cl	RORgamma inh 10µM, VP16 counter inconclusive
CCCCSc1nc(C(=O)O)cc(=O)[nH]1	none (no result: KinaseGlo FLuc)
NCC(O)COCCC12CC3CC(CC(C3)C1)C2 (stereo not given)	none
c1ccc(Nc2c3c(nc4ncnn24)CCC3)cc1	none
CCOc1ccc(OCc2ccc(C(=O)N(CC)CC)cc2)cc1	VP16 counter inconclusive
Cc1ccc(S(=O)(=O)Nc2ccc(-c3nc4ccc(C)cc4s3)cc2)cc1	none (no result: RORgamma inh, VP16 counter)
COc1cc(CC2COC(=O)C2(O)Cc2ccc(O)c(OC)c2)ccc1O (stereo not given)	RORgamma inh inconclusive, VP16 counter 7.1µM (no result: KinaseGlo FLuc)
CCc1c(C(=O)Nc2ncn(Cc3cccc(C)c3)n2)csc1C	RORgamma inh 4µM, VP16 counter 13µM
CCN1c2ccccc2-c2nc3ccccc3n2C1c1ccccn1 (stereo not given)	RORgamma inh 8.91µM
CCOC(=O)CC(=O)CSc1ncnc2c1oc1ccccc12	none
NC(=S)N/N=C/c1cccc(/C=N/NC(N)=S)c1	none (no result: KinaseGlo FLuc)
O=C(O)CSc1nnc(-c2ccncc2)n1C1CCCCC1	none
Cc1cc(-c2ccccc2)nc2cc(C(=O)OC(C)C)nn12	none (no result: KinaseGlo FLuc)
O=[N+]([O-])c1c(Nc2ccccc2O)cc(Cl)c2nonc12	RORgamma inh 3.5µM, VP16 counter 2.8µM (no result: KinaseGlo FLuc)
Cc1cc(C(F)(F)F)nn2cnnc12	none
COc1ccc(CN2CCC(Oc3ccc(C(=O)N4CCCCC4)cc3)CC2)cc1C	none (no result: KinaseGlo FLuc)
CC(C)(C)OC(=O)N1CCOCCOCCN(C(=O)OC(C)(C)C)CCOCCOCC1	RORgamma inh inconclusive (no result: VP16 counter)
FC(F)(F)c1cnc2c(c1)[nH]c(=S)n2-c1ccc(Cl)cc1	RORgamma inh 7.9µM, VP16 counter inconclusive (no result: KinaseGlo FLuc)
S=c1[nH]nc(-c2ccc3ccccc3n2)n1-c1ccccc1	RORgamma inh 1.4µM, VP16 counter 2µM
O=C(O)c1ccc2nc(-c3ccccc3)sc2c1	RORgamma inh inconclusive, VP16 counter 2.5µM
O=C(Sc1cccc2cccnc12)c1ccccc1Br	RORgamma inh 0.79µM, VP16 counter 2µM (no result: KinaseGlo FLuc)
CCc1c2c(nc3cccc(OC)c13)OC(CC)C2 (stereo not given)	none
CC(=O)c1c(N2CCCCC2)nc(=S)n(Cc2ccccc2)c1C	RORgamma inh 11.2µM
S=c1[nH]nc(-c2ccc(Cl)cc2Cl)n1Cc1ccccc1	RORgamma inh 2.82µM, VP16 counter 5.62µM
NC(=S)Nc1cccc2cc3ccccc3cc12	RORgamma inh 13µM
O=C(CN1CCN(Cc2ccc(F)cc2)CC1)NCc1ccccc1	none (no result: KinaseGlo FLuc)
CCn1c(CCCCc2n[nH]c(=S)n2CC)n[nH]c1=S	RORgamma inh 5.6µM
Cn1cccc1C(=O)N1CCC[C@@]2(CCN(c3ncccn3)C2)C1	none
COc1ccc(CNc2ncnc3ccc(-c4ccc5c(c4)OCO5)cc23)c(OC)c1	RORgamma inh inconclusive (no result: KinaseGlo FLuc)
Cc1nn(CC(=O)NCCc2ccccc2)c(=O)c2cccn12	none (no result: KinaseGlo FLuc)
CCCC(=O)Nc1ccccc1-c1nnc(SCC)[nH]c1=O	none (no result: KinaseGlo FLuc)
C=CCOC(=O)C(C(C)=O)C(NC(=O)OC)c1ccc(Cl)cc1 (stereo not given)	none (no result: KinaseGlo FLuc)
O=C(N/N=C/c1ccc(Br)s1)c1ccc([N+](=O)[O-])cc1	RORgamma inh 0.447µM, VP16 counter 0.631µM
O=C(c1ccncc1)N1CCC2(CC1)CCN(c1ccccn1)CC2	none
CCNC(=O)Nc1cc2nc(C)n(Cc3ccc(Br)cc3)c2nc1C	none
O=C(Nc1nnc(CSCc2ccc(Cl)cc2)s1)c1cccc([N+](=O)[O-])c1	RORgamma inh 11µM, VP16 counter 10µM
O=C(N/N=C/c1ccccc1C(=O)O)c1ccccc1Br	none
